Screens as filed in PubChem BioAssay.
S2 tox: Viability Counterscreen for Primary qHTS for Inhibitors of ATXN expression; AID 651635, 2014; S2 cells (HEK-293 line with an ATXN2-luciferase reporter) viability, CellTiter-Fluor protease fluorescence, 24 h; Potency, µM (highest dose often 56.7 µM), hits mostly cytotoxic; 400,000 compounds, 0.49% hits; note: nearly all actives have a fitted effect of over 40% in size
ATXN2 expr inh: Primary qHTS for Inhibitors of ATXN expression | HEK-293 ATXN2-luciferase reporter, luminescence, 24 h | Potency, µM (series often up to 57 µM), for inactives: top-dose activity change, negative = inhibition, usual class: inhibitors | 360,000 compounds, 0.72% hits | AID 1745845, 2022; note: % is set by controls: 0 for no effect and ±100 for the full control effect; nearly all actives have a fitted effect of over 55% in size
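ATXN2-luciferase reporter cells (luciferase flanked by upstream and downstream ATXN2 gene portions) were treated 24 h at 37 °C with compounds at up to 57 uM. SteadyGlo luminescence gave expression; GF-AFC fluorescence gave viability.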
VP16 counter: VP16 counterscreen qHTS for inhibitors of ROR gamma transcriptional activity. Drosophila S2 Gal4-VP16 UAS-luciferase, luminescence, 20 h. Potency, µM (top dose mostly 53.6 µM), for the others: at the highest dose activity, negative = inhibition, usual class: inhibitors. 310,000 compounds, 3.5% hits. AID 2546, 2010;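 note: Gal4-VP16 expression switched on by copper sulfate through the metallothionein promoter; % is set by controls: 0 for no effect and ±100 for the full control effect; nearly all actives have a fitted effect of over 50% in size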
TGFb inhibitor: qHTS for Inhibitors of TGF-b. HepG2 CAGA-GFP TGF-b/SMAD3 reporter, GFP fluorescence, 18 h; TGF-beta stimulated, 500 pg/mL final. Potency, µM (top dose mostly 46.1 µM), for the others: at the top dose activity, negative = inhibition, most hits filed as inhibitors. 410,000 compounds, 1.2% hits; note: % is set by controls: 0 for no effect and ±100 for the full control effect; nearly all actives have a fitted effect of over 65% in size
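First, reporter cells (HEPG2 CAGA-GFP) rested 2 h at 37 degrees C. Next, compounds were pinned in and TGF-beta added to 500 pg/mL final. After 18 h, GFP was imaged per cell and summed per well.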
HepG2 viability: qHTS for Inhibitors of TGF-b: Cytotox Counterscreen | HepG2 CAGA-GFP viability, ATP luminescence, 18 h | Potency, µM (top dose mostly 46.1 µM), inactives show at the highest dose activity change, negative = cytotoxicity, actives largely listed as cytotoxic | 410,000 compounds, 0.76% hits
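CellTiter-Glo luminescence gave cytotoxicity after 18 hours at 37 degrees C. The cells were HepG2 CAGA-GFP in 1% FBS DMEM, stimulated with 500 pg/mL TGF-beta after compound addition. %Activity was normalised to no-cell wells (complete cell-killing) and DMSO (no toxicity), and curves were fitted and classified.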
RORgamma inh: qHTS for inhibitors of ROR gamma transcriptional activity. Nuclear receptor ROR-gamma (Mus musculus), P51450. Drosophila S2 Gal4-RORgamma UAS-luciferase reporter, 20 h. Potency, µM (titrated, usually from 53.6 µM), without a hit: top-dose activity change, negative = inhibition, actives largely listed as inhibitors. 310,000 compounds, 5.4% hits. AID 2551, 2010; note: % is set by controls: 0 for no effect and ±100 for the full control effect; nearly all actives have a fitted effect of over 60% in size
Target sequence (P51450 whole entry, looked up, the tested form may be a part): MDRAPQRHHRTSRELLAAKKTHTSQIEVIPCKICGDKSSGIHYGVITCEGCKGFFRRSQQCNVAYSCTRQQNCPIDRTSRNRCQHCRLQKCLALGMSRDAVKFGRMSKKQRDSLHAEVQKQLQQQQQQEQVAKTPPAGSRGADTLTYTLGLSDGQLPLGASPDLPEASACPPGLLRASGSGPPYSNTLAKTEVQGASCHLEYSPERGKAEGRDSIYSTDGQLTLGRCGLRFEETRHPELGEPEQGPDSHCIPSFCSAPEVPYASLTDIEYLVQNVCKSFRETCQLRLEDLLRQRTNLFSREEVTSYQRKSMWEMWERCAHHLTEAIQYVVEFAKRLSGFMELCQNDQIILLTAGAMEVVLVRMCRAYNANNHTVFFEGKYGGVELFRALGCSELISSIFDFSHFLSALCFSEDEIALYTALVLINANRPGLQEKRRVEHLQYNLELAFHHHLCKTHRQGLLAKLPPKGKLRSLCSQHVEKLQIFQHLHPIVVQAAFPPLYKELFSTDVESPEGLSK
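Compounds are pin-transferred onto Drosophila Schneider cells expressing a copper-inducible Gal4–ROR gamma transactivation domain fusion. After 1 hr, copper sulfate is added to 700 uM final; luciferase is read 20 hr later.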
Active calls of the source: *. Only some compounds are listed: those with a hit (about 6.3% of all), similar ones and a draw of the others. Calls come from the whole dose curve; as a rule, active = well fitted curve in the direction sought with a large enough effect; inconclusive = small, poorly fitted or top-dose-only effect, or another doubt; inactive = no such curve, though single readings can be large; an effect the other way counts as inactive or inconclusive. Potency is the fitted concentration of half-maximal effect.

For O=C1OC2(c3ccccc31)c1cc(Br)c(O)c(Br)c1Oc1c2cc(Br)c(O)c1Br the results were S2 tox inactive and ATXN2 expr inh -1.8%.
`Cc1ccc(OCC(=O)c2cc(C)c(C)cc2C)c([N+](=O)[O-])n1` gave S2 tox inactive, ATXN2 expr inh 1.4%, VP16 counter inconclusive, TGFb inhibitor 11.2µM*, HepG2 viability -32.1% and RORgamma inh 11.2µM*.
For C[C@H](NC(=O)c1[nH]cnc1C(=O)Nc1ccc(Cl)cc1)C(=O)OC(C)(C)C the results were S2 tox inactive, ATXN2 expr inh -5.8%, VP16 counter 1.41µM*, TGFb inhibitor 1.8%, HepG2 viability 2.0% and RORgamma inh 1µM*.
COc1ccc(CCSc2n[nH]c(C(C)C)n2)cc1 was read as TGFb inhibitor -2.3% and HepG2 viability -4.6%.
For O=S(=O)(NC1CCC(NS(=O)(=O)c2c(F)cccc2F)CC1)c1ccc2c(c1)OCCO2 (stereo not drawn) the results were S2 tox inactive, ATXN2 expr inh 0.2%, TGFb inhibitor -5.3% and HepG2 viability 1.8%.
CN(C)c1ccc(N=Nc2nc3ccccc3n2C)cc1 was read as VP16 counter 1.26µM*, TGFb inhibitor inconclusive, HepG2 viability -130.0% and RORgamma inh 0.398µM*.
Screening CC(=O)c1c(O)cc(O)cc1CC(=O)O returned S2 tox inactive, ATXN2 expr inh 3.6%, VP16 counter -1.8%, TGFb inhibitor 1.6%, HepG2 viability -8.9% and RORgamma inh -8.6%.
`CCOC(=O)c1csc(NC(=O)CC2CCCC2)n1` gave S2 tox inactive, ATXN2 expr inh 18.8%, VP16 counter -19.8%, TGFb inhibitor -4.6%, HepG2 viability 49.3% and RORgamma inh 11.2µM*.
For Cc1c(F)cccc1NC(=O)C1CCCN1S(=O)(=O)c1ccc(F)cc1 (stereo not drawn) the results were S2 tox inactive, ATXN2 expr inh -8.2%, TGFb inhibitor -25.0% and HepG2 viability -37.1%.
`Cc1ccc2c(=O)c3cccc(CC(=O)O)c3oc2c1C` gave ATXN2 expr inh 24.3µM*, VP16 counter -6.0% and RORgamma inh -10.5%.
COc1cccc(C2=Nn3c(nnc3-c3cc(OC)cc(OC)c3)SC2)c1 was read as VP16 counter -7.4% and RORgamma inh -8.3%.
For N#Cc1nc(N(c2ccccc2)c2ccccc2)nc(-n2cccc2)n1 the results were TGFb inhibitor inconclusive and HepG2 viability -0.3%.
CCCC/C(C)=N/NC(=O)CN(c1ccc(Br)cc1)S(=O)(=O)c1ccccc1 was read as S2 tox inactive, ATXN2 expr inh -8.7%, VP16 counter 1.2%, TGFb inhibitor -19.7%, HepG2 viability 1.9% and RORgamma inh 10.7%.
Screening COc1ccc(OCC(CO)N2CCN(c3ccccc3)CC2)cc1 (stereo not drawn) returned S2 tox inactive, ATXN2 expr inh -8.8%, TGFb inhibitor -10.4% and HepG2 viability 2.1%.
For O=[N+]([O-])c1ccccc1C=NNC(=S)NN=Cc1ccccc1[N+](=O)[O-] the results were S2 tox inactive, ATXN2 expr inh 20.5%, TGFb inhibitor -6.3% and HepG2 viability 0.0%.
`Cc1cccc(C)c1NC(=S)NNc1ncc(C(F)(F)F)cc1Cl` gave S2 tox inactive, ATXN2 expr inh -0.4%, VP16 counter inconclusive, TGFb inhibitor -15.9%, HepG2 viability -8.8% and RORgamma inh 7.94µM*.
Screening COc1ccc(C2c3ccc4ccccc4c3Oc3ncn(CCCO)c(=N)c32)cc1 (stereo not drawn) returned ATXN2 expr inh 25.1µM*, VP16 counter -26.1%, TGFb inhibitor inconclusive, HepG2 viability -116.6% and RORgamma inh 3.98µM*.
For CC1=NN(C(N)=S)C(=O)C1N=Nc1ccccc1Cl (stereo not drawn) the results were S2 tox inconclusive, ATXN2 expr inh 30.3%, VP16 counter 1µM*, TGFb inhibitor inconclusive, HepG2 viability -25.9% and RORgamma inh 0.631µM*.
Cc1ccc(-n2c(-c3ccccc3)c[nH]c2=S)cc1 was read as S2 tox inactive, ATXN2 expr inh -25.4%, VP16 counter 6.31µM*, TGFb inhibitor inconclusive, HepG2 viability -27.6% and RORgamma inh 2.24µM*.
Cc1cccc(C(C)C)c1NC(=O)c1ccc2c(c1)CCN2S(C)(=O)=O was read as S2 tox inactive, ATXN2 expr inh -11.8%, TGFb inhibitor 2.8% and HepG2 viability -23.9%.
Cc1ccc(Oc2nc(CN3CCOCC3)nc3sc4c(c23)CCC(C)C4)cc1C (stereo not drawn) was read as S2 tox inconclusive, ATXN2 expr inh 1.0%, VP16 counter 11.2µM*, TGFb inhibitor 6.3%, HepG2 viability 6.9% and RORgamma inh 7.94µM*.
For COc1ccc(C(=O)OCc2nc(N)nc(Nc3ccccc3C)n2)cc1OC the results were S2 tox inactive, ATXN2 expr inh 1.4%, VP16 counter 5.2%, TGFb inhibitor 17.4%, HepG2 viability 1.2% and RORgamma inh 17.8µM*.
Screening COC(=O)N[C@H](C[N+](=O)[O-])C(C)(C)C returned VP16 counter -0.4% and RORgamma inh 6.5%.
Screening OC1(c2cccnc2)CCN(Cc2ccc3c(c2)CN(Cc2ccc(F)c(F)c2)CCO3)CC1 returned S2 tox inactive.
For Cc1ccccc1-c1nc(CN2CCCC2c2ccc(F)cc2)c(C)o1 (stereo not drawn) the results were S2 tox inactive, ATXN2 expr inh -4.9%, VP16 counter 2.5%, TGFb inhibitor -7.2%, HepG2 viability -5.5% and RORgamma inh -41.7%.
Screening C[C@H]1[C@H](C)CC[C@]2(C(=O)O)CC[C@]3(C)C(=CCC4[C@@]5(C)C[C@@H](O)[C@H](O)[C@@](C)(CO)[C@@H]5CC[C@]43C)[C@H]12 (stereo partly drawn) returned VP16 counter -5.8% and RORgamma inh 11.2µM*.
Screening O=c1c2ccccc2[nH]c(=S)n1CCCN1CCC(Cc2ccccc2)CC1 returned S2 tox inconclusive, VP16 counter inconclusive, TGFb inhibitor -28.5%, HepG2 viability -73.8% and RORgamma inh 7.94µM*.
For CCOC(=O)C1=CN(Cc2cccc(F)c2)S(=O)(=O)NC1c1cccc(OC)c1 (stereo not drawn) the results were S2 tox inactive, ATXN2 expr inh -4.6%, TGFb inhibitor 2.5% and HepG2 viability -9.2%.
`COc1cc(NC(=S)NCCC(c2ccccc2)c2ccccc2)c(OC)cc1Cl` gave S2 tox inactive, ATXN2 expr inh -2.8%, VP16 counter 3.16µM*, TGFb inhibitor inconclusive, HepG2 viability 0.0% and RORgamma inh 5.01µM*.
